esBAF inh: blocks esBAF chromatin remodeling in mouse ES cells; Bmi1-luciferase knock-in reporter, 24 h; 100% = twice the neutral-well signal; reporter increase, % at 12.5 µM; hit rate 2% among 350,000; in the data active = activation above about 40%; inconclusive = no clear call, values can overlap the other calls;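 also: 0% = median of the plate's neutral control wells and 100% = double that signal; a rise in the Bmi1 reporter signal indicates esBAF inhibition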
MITF TRPM1 HTS: activators of MITF-driven TRPM1 promoter activity in SK-MEL-5 cells. AID 588334. activation, % at 12.5 µM. SK-MEL-5 TRPM1-promoter luciferase, 24 h; % of positive control, neutral wells = 0. hit rate 0.75% among 300,000;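 active = mean activation of at least 80% with every replicate also reaching 80%; inconclusive = mean reaches 80% but some replicate falls short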;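 also: 0% = neutral control wells and 100% = parthenolide positive control wells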
PfHsp90 set2: growth inhibition of yeast expressing Plasmodium Hsp90; S. cerevisiae expressing PfHsp90, BacTiter-Glo ATP, 48 h; yeast lacking PDR1 and PDR3 efflux regulators; inhibition, % at 9.4 µM; hit rate 0.32% among 310,000; AID 504621;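 active = every replicate shows inhibition above about 80%, whatever the replicate mean, limit read from the data; inconclusive = mean inhibition reaches the set limit but some replicate falls short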;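 also: 0% = DMSO neutral controls and 100% = 20 µM radicicol positive controls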
Vif imaging: blocks HIV Vif function; HEK293T cells, Vif self-association by quenched fluorescence, imaging, 24 h; inhibition, % at 7.49 µM; hit rate 0.35% among 340,000; AID 602346; in the data active = inhibition above about 50%, passing the limit was not always enough; inconclusive = no clear call, values can overlap the other calls; inactive = below about 31%
Wnt act: activators of Wnt/beta-catenin signaling; Wnt/beta-catenin reporter cell assay, activator, plate reader; activation, % at 9.35 µM; hit rate 1.2% among 300,000; AID 743398; in the data active = activation above about 30%, passing the limit was not always enough; inconclusive = no clear call, values can overlap the other calls;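 also: 0% = neutral control wells and 100% = positive control wells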
N-glyco inh: blocks N-linked glycosylation in D54 reporter cells. D54 ERlucT glycosylation luciferase reporter, 24 h; percent of 100 nM tunicamycin response. reporter increase, % at 12.5 µM. hit rate 0.23% among 360,000;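 active = mean luciferase reporter signal, scaled so untreated is 0 and the glycosylation-blocking control 100, at or above a set limit in every replicate; inconclusive = mean reaches the limit but not every replicate does; inactive = mean below the limit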;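 also: luciferase carries N-glycosylation sites so blocking glycosylation raises the light; 0% = median of neutral control wells and 100% = median of 100 nM tunicamycin wells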
Numbers without * were called inactive. Rows were chosen to be rich in hits. Some 3% of all compounds tested hit in one or more screens of this group.

Screening COc1cccc(C(=O)Nc2ccc3c(c2)C(=O)N(C)C[C@H](OC)[C@H](C)CN(C(=O)C2CCCC2)[C@H](C)CO3)c1 returned esBAF inh -4.0.
c1ccc(-c2nc(NCC3CCCO3)c3oc4ccccc4c3n2)cc1 (stereo unspecified) was read as esBAF inh 1.3, MITF TRPM1 HTS -7.6, PfHsp90 set2 25.6, Vif imaging 2.7 and N-glyco inh 3.4.
For NC(=O)CC(NC(=O)Cc1ccc(Cl)cc1)c1ccc(NCCc2ccccc2F)c([N+](=O)[O-])c1 (stereo unspecified) the results were esBAF inh -3.2, MITF TRPM1 HTS -3.2, PfHsp90 set2 5.3, Vif imaging -3.3, Wnt act -3.0 and N-glyco inh 0.5.
Screening Cc1cc2c(cc1C)C(=O)CCC2 returned esBAF inh -0.8, Vif imaging -0.4, Wnt act 0.9 and N-glyco inh -0.2.
`Oc1c(CN2CCN(c3ccccc3)CC2)cc(Br)c2cccnc12` gave esBAF inh -44.7, MITF TRPM1 HTS -85.9, PfHsp90 set2 123.7*, Vif imaging -8.7, Wnt act 0.8 and N-glyco inh -12.5.
`COc1ccc(NC(=O)COc2ccc(C)nc2[N+](=O)[O-])cc1S(N)(=O)=O` gave esBAF inh -7.0, MITF TRPM1 HTS -6.1, PfHsp90 set2 0.8, Vif imaging 2.8, Wnt act -1.0 and N-glyco inh -1.1.
NNC(=O)c1oc2nc(-c3ccccc3)cc(-c3ccccc3)c2c1N was read as esBAF inh -4.2, MITF TRPM1 HTS 8.4, PfHsp90 set2 12.3, Vif imaging 71.4*, Wnt act 1.9 and N-glyco inh 6.1.
Cc1cc2cc(CCNS(C)(=O)=O)c(=O)[nH]c2cc1C was read as esBAF inh -8.4, MITF TRPM1 HTS -3.9, PfHsp90 set2 -14.8, Vif imaging -1.4, Wnt act -0.9 and N-glyco inh 0.2.
For O=C(c1ccncc1)N1CCN(c2ccc(F)cc2)CC1 the results were esBAF inh -5.2, MITF TRPM1 HTS -9.7, PfHsp90 set2 1.2 and N-glyco inh -0.1.
COC(=O)c1oc2ccc(Cl)cc2c1N was read as esBAF inh 22.5, MITF TRPM1 HTS 36.8, PfHsp90 set2 -116.7, Vif imaging 1.7, Wnt act 18.3 and N-glyco inh 2.3.
For Cc1cc(C(=O)Nc2cccc3cccnc23)ccc1[N+](=O)[O-] the results were esBAF inh 49.0*, MITF TRPM1 HTS 4.8, PfHsp90 set2 18.2, Vif imaging -2.3, Wnt act 7.9 and N-glyco inh -1.8.
`CC(=O)NCCC1CCCCN1C(=O)c1cc(COc2cc(C)ccc2C)on1` (stereo unspecified) gave esBAF inh 66.3*, MITF TRPM1 HTS inconclusive, PfHsp90 set2 -0.8, Vif imaging -4.5, Wnt act 22.1 and N-glyco inh -1.4.
COc1ccc(CC(=O)NNc2ncnc3c2cnn3C)cc1OC was read as MITF TRPM1 HTS -2.9, PfHsp90 set2 -1.1, Vif imaging -0.9, Wnt act 0.7 and N-glyco inh 1.6.
Screening O=C(NCCc1ccccc1)[C@@H]1[C@@H](CO)[C@@H]2Cn3c(ccc(-c4cccc(F)c4)c3=O)[C@H]1N2 returned esBAF inh 2.1.
For O=[N+]([O-])c1ccccc1/C=C/c1ccc2ccccc2n1 the results were esBAF inh 51.6*, MITF TRPM1 HTS 75.4, PfHsp90 set2 -14.4, Vif imaging -15.8, Wnt act 12.3 and N-glyco inh -7.9.
Screening C[C@H](CO)N1C[C@H](C)[C@@H](CN(C)S(=O)(=O)c2cccs2)Oc2c(NS(=O)(=O)c3cn(C)cn3)cccc2C1=O returned esBAF inh 0.4, MITF TRPM1 HTS 11.0, PfHsp90 set2 12.9, Wnt act 47.2* and N-glyco inh -0.2.
For O=C(CCCc1ccccc1)Nc1ccccc1[N+](=O)[O-] the results were esBAF inh 52.6*, MITF TRPM1 HTS 43.5, PfHsp90 set2 -10.6, Vif imaging 0.7, Wnt act 2.0 and N-glyco inh -0.5.
Screening CCN1C(=O)/C(=C\C(=O)c2cccs2)c2cc(Br)ccc21 returned MITF TRPM1 HTS -38.0, PfHsp90 set2 102.8*, Vif imaging -1.8, Wnt act 1.6 and N-glyco inh 6.3.
For COCc1ccc(-c2c(-c3ccsc3)sc3ccccc23)cc1 the results were esBAF inh -0.6, MITF TRPM1 HTS 5.0, PfHsp90 set2 -2.3, Vif imaging -1.9, Wnt act 2.9 and N-glyco inh -1.4.
`O=c1oc2ccccc2nc1/C=C(\O)c1ccccc1` gave Vif imaging 1.2, Wnt act 39.9* and N-glyco inh -2.4.
For C/C(=N\Nc1ccc(Cl)c(C(=O)O)c1)c1cccc2ccccc12 the results were esBAF inh 8.3, PfHsp90 set2 5.6, Vif imaging 65.1*, Wnt act 3.5 and N-glyco inh 0.2.
Cc1ccsc1C1NC(=O)c2c(sc3c2CCCC3)N1 (stereo unspecified) was read as esBAF inh 49.9*, MITF TRPM1 HTS 51.8, PfHsp90 set2 -0.7, Vif imaging 2.0 and N-glyco inh 0.2.
CC(C)Sc1ccccc1C(=O)Nc1ccc2c(c1)n(C)c(=O)n2C was read as esBAF inh 2.4, PfHsp90 set2 -6.7, Vif imaging 1.0, Wnt act -3.2 and N-glyco inh 34.5*.
For Cc1ccc(S(=O)(=O)N(C)C[C@H]2Oc3ccc(NC(=O)C4CCCCC4)cc3C(=O)N([C@H](C)CO)C[C@H]2C)cc1 the results were esBAF inh 2.8, MITF TRPM1 HTS -10.5, PfHsp90 set2 -19.6, Wnt act -5.8 and N-glyco inh 44.7*.
Screening COc1ccccc1-c1noc(CCCC(=O)NC2CCCC2)n1 returned esBAF inh -4.1, MITF TRPM1 HTS -14.6, PfHsp90 set2 7.2, Vif imaging 19.6, Wnt act 3.6 and N-glyco inh 0.9.
For COc1cccc(/C=C2/NC(=O)N(CC(=O)Nc3ccc(C)cc3)C2=O)c1OCc1cccc(C(=O)O)c1 the results were esBAF inh 2.0, MITF TRPM1 HTS 8.2, PfHsp90 set2 -31.1, Vif imaging 6.5, Wnt act 0.0 and N-glyco inh 2.6.
`COC(=O)c1cccc(NC(=O)c2ccc(OC)c(Cl)c2)c1` gave esBAF inh 27.1, MITF TRPM1 HTS 52.9, Vif imaging 8.9, Wnt act 11.2 and N-glyco inh -0.9.
CCCc1ccc(OCc2nc(-c3ccc(NC(=O)c4ccco4)cc3)no2)cc1 was read as esBAF inh 62.1*, MITF TRPM1 HTS 69.0, PfHsp90 set2 -27.6, Vif imaging -0.5 and N-glyco inh 0.0.
For CCOC(=O)c1sc(NC(=O)c2ccccc2OCC)nc1C the results were MITF TRPM1 HTS 18.5, PfHsp90 set2 -13.3, Vif imaging 6.0, Wnt act 6.4 and N-glyco inh 1.6.
`CN1C(=O)/C(=C/c2ccc(OCc3cccc(F)c3)cc2)NC1=S` gave esBAF inh -0.9, PfHsp90 set2 -15.4, Vif imaging -4.8, Wnt act -2.5 and N-glyco inh -2.6.
`C=CCC(=O)N1CCC(n2nccc2NC(=O)c2ccc3c(c2)OCO3)CC1` gave Vif imaging 9.4, Wnt act -0.4 and N-glyco inh -0.6.

Source: PubChem
